Test results from publication PMC7862700, “An all-to-all approach to the identification of sequence-specific readers for epigenetic DNA modifications on cytosine”.

Assays:
Experiment in all cases: DAPPL (digital affinity profiling via proximity ligation, sequencing); 10 mM Tris-HCl pH 7.5, 50 mM NaCl, 1 mM DTT, 4% glycerol, room temperature, 30 min; GST-TFs on glutathione beads, 16-mer random dsDNA library, 0.1% formaldehyde crosslink after washing; high values mean tight binding
Settings in all cases: protein: recombinant; tags: N-terminal GST; dsDNA, one strand shown
[1] = target: T1, FLI1 (Homo sapiens, UniProt Q01543 1-452)
T1 sequence: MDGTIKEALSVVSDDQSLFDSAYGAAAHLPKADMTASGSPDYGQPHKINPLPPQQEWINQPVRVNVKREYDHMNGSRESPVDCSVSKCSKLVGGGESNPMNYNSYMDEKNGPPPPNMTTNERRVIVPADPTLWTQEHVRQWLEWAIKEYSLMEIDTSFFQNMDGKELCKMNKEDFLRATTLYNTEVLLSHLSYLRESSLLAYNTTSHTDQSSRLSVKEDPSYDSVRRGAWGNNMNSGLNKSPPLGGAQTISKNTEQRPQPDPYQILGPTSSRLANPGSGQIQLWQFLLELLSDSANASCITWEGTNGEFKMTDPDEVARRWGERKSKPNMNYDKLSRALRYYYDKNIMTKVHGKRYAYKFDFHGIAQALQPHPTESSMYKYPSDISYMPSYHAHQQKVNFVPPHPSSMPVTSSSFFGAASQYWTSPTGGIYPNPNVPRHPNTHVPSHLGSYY
How it was run: (§1)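 The binding signal reported is, for every hexamer, its read frequency for a factor over its read frequency for the tag-only sample. Reads came from pools of yeast-expressed, GST-fused human transcription factors on glutathione beads, barcoded with DNA and mixed with that sample, which were incubated with 200 nmole of a random double-stranded 16-mer DNA library in Tris/NaCl/DTT/glycerol buffer at room temperature for 30 min. After washing, the pools were crosslinked with 0.1% formaldehyde, proximity-ligated with BsaI/T4 ligase for 1 h at 37 °C, PCR-amplified and sequenced on an Illumina NextSeq500.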

[2] = target: T2, ELK1 (Homo sapiens, UniProt P19419 1-428)
T2 sequence: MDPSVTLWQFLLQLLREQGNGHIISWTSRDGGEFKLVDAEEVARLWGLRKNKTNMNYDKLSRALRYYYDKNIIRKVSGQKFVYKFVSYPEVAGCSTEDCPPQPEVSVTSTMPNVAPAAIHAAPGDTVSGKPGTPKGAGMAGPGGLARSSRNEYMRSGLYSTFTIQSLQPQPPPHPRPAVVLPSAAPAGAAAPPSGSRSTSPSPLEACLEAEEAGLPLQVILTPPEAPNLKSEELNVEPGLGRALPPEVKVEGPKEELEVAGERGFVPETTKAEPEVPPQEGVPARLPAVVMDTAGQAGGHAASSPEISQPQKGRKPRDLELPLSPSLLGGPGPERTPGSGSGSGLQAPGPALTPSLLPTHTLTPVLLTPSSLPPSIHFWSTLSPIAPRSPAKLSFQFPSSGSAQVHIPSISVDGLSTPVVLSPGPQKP
How it was run: as §1

[3] = target: T3, GABPA (Homo sapiens, UniProt Q06546 1-454)
T3 sequence: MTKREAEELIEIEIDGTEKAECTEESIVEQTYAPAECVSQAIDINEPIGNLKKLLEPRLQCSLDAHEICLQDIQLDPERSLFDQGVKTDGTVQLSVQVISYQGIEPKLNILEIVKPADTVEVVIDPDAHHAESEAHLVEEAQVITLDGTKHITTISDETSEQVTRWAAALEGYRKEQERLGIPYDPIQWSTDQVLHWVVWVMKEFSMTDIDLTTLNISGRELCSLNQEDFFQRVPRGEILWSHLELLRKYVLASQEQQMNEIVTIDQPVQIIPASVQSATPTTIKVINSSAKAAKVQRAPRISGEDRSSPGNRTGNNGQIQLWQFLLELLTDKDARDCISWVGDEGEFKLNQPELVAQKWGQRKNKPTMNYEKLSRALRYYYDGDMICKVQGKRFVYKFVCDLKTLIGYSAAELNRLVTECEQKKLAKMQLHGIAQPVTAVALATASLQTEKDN
How it was run: as §1

[4] = target: T4, ERG (Homo sapiens, UniProt P11308 1-479)
T4 sequence: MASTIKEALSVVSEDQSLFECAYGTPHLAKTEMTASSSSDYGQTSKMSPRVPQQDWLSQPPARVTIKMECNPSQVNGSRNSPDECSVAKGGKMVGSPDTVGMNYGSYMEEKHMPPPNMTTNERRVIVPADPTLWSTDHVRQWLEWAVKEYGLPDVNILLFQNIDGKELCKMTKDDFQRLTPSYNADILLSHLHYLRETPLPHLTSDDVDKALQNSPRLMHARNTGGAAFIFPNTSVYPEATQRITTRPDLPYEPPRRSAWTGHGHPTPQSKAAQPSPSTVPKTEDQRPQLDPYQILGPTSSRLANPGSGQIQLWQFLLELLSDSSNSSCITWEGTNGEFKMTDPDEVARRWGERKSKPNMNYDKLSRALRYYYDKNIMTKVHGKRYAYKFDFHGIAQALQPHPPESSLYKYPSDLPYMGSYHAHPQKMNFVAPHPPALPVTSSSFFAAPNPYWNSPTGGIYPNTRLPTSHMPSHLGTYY
How it was run: as §1

[5] = target: ELF1 (Homo sapiens, UniProt P32519 1-619)
Chain of ELF1 (P32519 whole entry): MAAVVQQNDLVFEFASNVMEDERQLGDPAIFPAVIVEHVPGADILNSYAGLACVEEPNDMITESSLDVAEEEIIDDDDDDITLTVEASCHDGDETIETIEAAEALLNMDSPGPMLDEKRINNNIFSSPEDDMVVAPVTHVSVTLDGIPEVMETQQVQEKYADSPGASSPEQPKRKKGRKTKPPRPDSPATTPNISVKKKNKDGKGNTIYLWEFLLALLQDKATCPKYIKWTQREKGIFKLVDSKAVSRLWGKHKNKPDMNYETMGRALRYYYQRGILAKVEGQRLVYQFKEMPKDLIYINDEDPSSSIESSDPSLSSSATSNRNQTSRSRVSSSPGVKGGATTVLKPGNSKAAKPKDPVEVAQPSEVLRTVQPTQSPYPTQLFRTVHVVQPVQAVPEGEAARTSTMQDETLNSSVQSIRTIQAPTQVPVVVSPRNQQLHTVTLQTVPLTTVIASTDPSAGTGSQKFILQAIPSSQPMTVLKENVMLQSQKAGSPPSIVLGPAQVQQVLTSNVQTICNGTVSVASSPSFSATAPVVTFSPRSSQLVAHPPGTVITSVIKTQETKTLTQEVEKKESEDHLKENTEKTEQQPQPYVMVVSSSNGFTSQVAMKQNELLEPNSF
How it was run: as §1

[6] = target: T5, EHF (Homo sapiens, UniProt Q9NZC4 1-300)
T5 sequence: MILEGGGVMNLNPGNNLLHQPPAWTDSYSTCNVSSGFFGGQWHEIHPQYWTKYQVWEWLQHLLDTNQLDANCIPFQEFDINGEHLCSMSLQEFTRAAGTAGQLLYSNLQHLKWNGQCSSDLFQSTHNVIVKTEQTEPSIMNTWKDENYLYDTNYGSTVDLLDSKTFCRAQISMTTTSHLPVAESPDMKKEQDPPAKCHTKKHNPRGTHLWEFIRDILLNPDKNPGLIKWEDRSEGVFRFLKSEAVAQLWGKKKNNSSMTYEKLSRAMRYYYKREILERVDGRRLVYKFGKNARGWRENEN
How it was run: as §1

[7] = target: SPI1 (Homo sapiens, UniProt P17947 1-270)
How it was run: as §1

[8] = target: SPIB (Homo sapiens, UniProt Q01892 1-262)
Chain of SPIB (Q01892 whole entry): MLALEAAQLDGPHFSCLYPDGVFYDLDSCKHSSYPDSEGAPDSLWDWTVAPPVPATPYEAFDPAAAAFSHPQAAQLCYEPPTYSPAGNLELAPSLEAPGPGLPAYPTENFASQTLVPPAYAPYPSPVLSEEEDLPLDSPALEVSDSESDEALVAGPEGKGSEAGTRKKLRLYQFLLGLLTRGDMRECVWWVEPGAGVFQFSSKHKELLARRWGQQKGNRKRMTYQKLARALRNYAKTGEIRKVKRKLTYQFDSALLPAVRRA
How it was run: as §1

[9] = target: T6, ELK3 (Homo sapiens, UniProt P41970 1-407)
T6 sequence: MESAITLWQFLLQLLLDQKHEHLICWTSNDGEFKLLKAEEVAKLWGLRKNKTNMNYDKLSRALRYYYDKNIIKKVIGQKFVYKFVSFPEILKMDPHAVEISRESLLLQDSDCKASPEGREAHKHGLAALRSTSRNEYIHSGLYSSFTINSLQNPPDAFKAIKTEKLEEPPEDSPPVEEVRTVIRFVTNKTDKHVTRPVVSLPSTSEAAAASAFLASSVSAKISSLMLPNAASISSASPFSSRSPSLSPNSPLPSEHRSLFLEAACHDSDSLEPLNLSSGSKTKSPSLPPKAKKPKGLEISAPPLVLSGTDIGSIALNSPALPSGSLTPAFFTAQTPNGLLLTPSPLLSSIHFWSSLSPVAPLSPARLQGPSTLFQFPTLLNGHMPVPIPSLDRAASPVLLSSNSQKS
How it was run: as §1

[10] = target: T7, FEV (Homo sapiens, UniProt Q99581 1-238)
T7 sequence: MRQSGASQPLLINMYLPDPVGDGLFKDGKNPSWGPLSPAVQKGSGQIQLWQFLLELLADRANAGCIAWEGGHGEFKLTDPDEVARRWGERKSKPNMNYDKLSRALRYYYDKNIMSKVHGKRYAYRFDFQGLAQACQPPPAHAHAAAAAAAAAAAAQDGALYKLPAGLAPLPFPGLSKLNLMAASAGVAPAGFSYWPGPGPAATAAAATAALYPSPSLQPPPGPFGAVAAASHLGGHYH
How it was run: as §1

[11] = target: ETV5 (Homo sapiens, UniProt P41161 1-510)
Chain of ETV5 (P41161 whole entry): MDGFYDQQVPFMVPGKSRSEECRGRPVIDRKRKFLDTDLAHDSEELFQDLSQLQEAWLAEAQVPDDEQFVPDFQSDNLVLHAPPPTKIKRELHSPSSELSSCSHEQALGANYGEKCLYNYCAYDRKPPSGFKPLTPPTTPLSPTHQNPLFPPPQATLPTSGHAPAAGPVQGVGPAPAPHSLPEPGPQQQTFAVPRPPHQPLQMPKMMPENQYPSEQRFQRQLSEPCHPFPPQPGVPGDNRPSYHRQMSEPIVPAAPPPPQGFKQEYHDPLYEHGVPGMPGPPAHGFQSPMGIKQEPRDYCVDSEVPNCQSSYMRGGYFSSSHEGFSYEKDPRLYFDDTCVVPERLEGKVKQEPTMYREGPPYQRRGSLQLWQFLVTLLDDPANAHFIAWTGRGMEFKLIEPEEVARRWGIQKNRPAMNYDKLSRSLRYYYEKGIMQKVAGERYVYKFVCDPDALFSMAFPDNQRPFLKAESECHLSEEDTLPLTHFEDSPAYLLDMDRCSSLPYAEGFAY
How it was run: as §1

[12] = target: T8, SPIC (Homo sapiens, UniProt Q8N5J4 1-248)
T8 sequence: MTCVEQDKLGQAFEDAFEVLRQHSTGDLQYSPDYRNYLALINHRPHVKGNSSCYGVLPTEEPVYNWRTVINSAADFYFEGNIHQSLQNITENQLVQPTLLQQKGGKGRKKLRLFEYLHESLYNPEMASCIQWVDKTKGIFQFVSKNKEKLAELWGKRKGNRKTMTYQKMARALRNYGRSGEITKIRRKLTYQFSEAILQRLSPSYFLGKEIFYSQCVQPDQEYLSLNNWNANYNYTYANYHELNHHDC
How it was run: as §1

[13] = target: ELF4 (Homo sapiens, UniProt Q99607 1-663)
Chain of ELF4 (Q99607 whole entry): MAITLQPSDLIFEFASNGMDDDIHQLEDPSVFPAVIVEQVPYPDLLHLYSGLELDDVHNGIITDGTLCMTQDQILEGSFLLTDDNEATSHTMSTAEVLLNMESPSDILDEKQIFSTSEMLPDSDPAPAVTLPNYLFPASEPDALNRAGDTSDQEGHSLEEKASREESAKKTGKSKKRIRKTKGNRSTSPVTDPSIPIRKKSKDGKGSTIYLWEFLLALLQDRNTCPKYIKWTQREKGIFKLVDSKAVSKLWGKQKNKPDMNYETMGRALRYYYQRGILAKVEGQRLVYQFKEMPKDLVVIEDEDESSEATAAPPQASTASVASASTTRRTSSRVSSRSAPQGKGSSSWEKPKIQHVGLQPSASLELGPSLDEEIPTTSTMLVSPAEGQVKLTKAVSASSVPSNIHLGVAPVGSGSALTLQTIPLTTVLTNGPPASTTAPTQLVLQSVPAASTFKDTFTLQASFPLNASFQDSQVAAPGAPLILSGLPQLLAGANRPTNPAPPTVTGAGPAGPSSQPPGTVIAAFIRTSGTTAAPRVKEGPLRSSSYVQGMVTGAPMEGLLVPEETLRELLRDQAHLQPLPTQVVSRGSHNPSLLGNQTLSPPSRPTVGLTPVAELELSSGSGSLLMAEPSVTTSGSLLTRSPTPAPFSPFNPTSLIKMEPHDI
How it was run: as §1

[14] = target: ETV1 (Homo sapiens, UniProt P50549 1-477)
Chain of ETV1 (P50549 whole entry): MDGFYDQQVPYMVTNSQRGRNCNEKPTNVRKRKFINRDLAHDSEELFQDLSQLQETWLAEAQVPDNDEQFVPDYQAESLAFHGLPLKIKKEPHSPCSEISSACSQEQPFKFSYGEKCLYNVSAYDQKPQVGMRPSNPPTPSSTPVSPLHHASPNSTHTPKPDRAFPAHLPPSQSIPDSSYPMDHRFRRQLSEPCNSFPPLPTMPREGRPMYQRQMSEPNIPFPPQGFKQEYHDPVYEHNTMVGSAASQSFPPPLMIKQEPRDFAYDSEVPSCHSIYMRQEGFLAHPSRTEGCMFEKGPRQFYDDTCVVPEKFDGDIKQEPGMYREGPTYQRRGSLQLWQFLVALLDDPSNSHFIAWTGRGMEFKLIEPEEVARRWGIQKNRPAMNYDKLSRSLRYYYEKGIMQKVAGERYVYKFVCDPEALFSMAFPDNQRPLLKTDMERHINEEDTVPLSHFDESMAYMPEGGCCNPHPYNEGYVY
How it was run: as §1

[15] = target: T9, ERF (Homo sapiens, UniProt P50548 1-548)
T9 sequence: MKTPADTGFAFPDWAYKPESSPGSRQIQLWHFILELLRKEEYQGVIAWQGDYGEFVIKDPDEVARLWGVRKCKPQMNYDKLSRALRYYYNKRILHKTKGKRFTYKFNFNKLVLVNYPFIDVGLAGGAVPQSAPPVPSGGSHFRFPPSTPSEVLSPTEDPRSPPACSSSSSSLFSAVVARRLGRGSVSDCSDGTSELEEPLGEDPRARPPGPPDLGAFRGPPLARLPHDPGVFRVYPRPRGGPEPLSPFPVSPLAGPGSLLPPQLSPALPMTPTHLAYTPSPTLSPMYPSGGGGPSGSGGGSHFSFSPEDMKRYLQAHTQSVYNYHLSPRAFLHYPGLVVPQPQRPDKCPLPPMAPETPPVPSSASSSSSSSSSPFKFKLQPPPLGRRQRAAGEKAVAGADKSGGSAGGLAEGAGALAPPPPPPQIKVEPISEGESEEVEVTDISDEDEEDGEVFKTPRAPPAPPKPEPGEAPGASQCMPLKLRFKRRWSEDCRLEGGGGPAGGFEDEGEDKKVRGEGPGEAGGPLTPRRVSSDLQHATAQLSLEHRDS
How it was run: as §1

[16] = target: T10, ETV3L (Homo sapiens, UniProt Q6ZN32 1-361)
T10 sequence: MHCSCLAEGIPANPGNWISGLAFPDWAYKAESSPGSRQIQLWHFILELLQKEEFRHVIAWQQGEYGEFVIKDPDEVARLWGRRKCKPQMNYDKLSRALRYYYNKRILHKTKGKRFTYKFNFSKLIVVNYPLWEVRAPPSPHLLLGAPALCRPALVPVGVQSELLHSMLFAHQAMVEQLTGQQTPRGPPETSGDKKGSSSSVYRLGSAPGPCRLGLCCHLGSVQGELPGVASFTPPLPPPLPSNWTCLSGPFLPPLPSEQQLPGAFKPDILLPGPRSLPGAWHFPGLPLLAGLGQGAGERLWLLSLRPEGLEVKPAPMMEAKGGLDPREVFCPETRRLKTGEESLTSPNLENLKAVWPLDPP
How it was run: as §1

[17] = target: T11, ETS2 (Homo sapiens, UniProt P15036 1-469)
T11 sequence: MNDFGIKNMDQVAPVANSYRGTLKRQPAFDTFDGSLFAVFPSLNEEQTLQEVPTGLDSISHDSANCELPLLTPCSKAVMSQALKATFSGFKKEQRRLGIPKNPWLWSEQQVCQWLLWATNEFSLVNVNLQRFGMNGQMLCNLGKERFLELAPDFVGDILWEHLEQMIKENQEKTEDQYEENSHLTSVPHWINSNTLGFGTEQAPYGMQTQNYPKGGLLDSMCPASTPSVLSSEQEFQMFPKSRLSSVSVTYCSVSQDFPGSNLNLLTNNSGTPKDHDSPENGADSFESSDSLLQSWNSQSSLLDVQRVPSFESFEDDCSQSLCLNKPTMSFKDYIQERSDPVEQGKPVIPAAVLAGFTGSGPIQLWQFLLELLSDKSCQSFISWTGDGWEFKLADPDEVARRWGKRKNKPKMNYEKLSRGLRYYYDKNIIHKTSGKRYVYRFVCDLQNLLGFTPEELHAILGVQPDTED
How it was run: as §1

[18] = target: T12, SPDEF (Homo sapiens, UniProt O95238 1-335)
T12 sequence: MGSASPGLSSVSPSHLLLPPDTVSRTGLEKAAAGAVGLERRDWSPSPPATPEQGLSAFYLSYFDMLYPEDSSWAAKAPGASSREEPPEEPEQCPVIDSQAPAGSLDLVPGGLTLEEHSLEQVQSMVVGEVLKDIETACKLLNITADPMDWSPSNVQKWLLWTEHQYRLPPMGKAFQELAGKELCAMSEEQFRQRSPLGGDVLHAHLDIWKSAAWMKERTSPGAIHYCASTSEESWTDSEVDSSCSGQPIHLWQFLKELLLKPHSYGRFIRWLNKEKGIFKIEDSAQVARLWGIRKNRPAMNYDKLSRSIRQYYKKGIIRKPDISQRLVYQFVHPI
How it was run: as §1

[19] = target: T13, ETV3 (Homo sapiens, UniProt P41162-2 1-143)
T13 sequence: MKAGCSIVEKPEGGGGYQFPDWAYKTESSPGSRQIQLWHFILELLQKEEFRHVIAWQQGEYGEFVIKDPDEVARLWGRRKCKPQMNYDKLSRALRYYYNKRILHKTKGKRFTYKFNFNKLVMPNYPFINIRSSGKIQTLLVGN
How it was run: as §1

[20] = target: ETV6 (Homo sapiens, UniProt P41212 1-452)
Chain of ETV6 (P41212 whole entry): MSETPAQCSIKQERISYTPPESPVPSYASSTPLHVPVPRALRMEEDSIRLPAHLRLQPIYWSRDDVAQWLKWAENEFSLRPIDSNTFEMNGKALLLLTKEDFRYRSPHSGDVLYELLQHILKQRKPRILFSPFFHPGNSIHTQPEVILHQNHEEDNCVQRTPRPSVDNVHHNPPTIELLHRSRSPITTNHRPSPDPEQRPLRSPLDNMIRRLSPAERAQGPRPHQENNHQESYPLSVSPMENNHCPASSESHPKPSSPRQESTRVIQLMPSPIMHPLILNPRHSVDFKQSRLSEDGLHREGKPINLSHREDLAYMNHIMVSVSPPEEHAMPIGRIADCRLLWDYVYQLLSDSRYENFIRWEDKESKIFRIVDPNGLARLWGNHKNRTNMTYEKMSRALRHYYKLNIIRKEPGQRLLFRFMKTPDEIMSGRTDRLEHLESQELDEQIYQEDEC
How it was run: as §1

## GCCCAC
[1]
  binding signal: 1.09 fold enrichment (6-mer frequency, TF over GST control)
[2]
  binding signal: 1.18 fold enrichment (6-mer frequency, TF over GST control)
[3]
  binding signal: 1.06 fold enrichment (6-mer frequency, TF over GST control)
[4]
  binding signal: 1.06 fold enrichment (6-mer frequency, TF over GST control)
[5]
  binding signal: 1.1 fold enrichment (6-mer frequency, TF over GST control)
[6]
  binding signal: 1.13 fold enrichment (6-mer frequency, TF over GST control)
[7]
  binding signal: 1.07 fold enrichment (6-mer frequency, TF over GST control)
[8]
  binding signal: 1.12 fold enrichment (6-mer frequency, TF over GST control)
[9]
  binding signal: 1.03 fold enrichment (6-mer frequency, TF over GST control)
[10]
  binding signal: 1.12 fold enrichment (6-mer frequency, TF over GST control)
[11]
  binding signal: 1.16 fold enrichment (6-mer frequency, TF over GST control)
[12]
  binding signal: 1.13 fold enrichment (6-mer frequency, TF over GST control)
[13]
  binding signal: 1.18 fold enrichment (6-mer frequency, TF over GST control)
[14]
  binding signal: 1 fold enrichment (6-mer frequency, TF over GST control)
[15]
  binding signal: 1.09 fold enrichment (6-mer frequency, TF over GST control)
[16]
  binding signal: 1.04 fold enrichment (6-mer frequency, TF over GST control)
[17]
  binding signal: 1.04 fold enrichment (6-mer frequency, TF over GST control)
[18]
  binding signal: 1.06 fold enrichment (6-mer frequency, TF over GST control)
[19]
  binding signal: 1.09 fold enrichment (6-mer frequency, TF over GST control)
[20]
  binding signal: 1.05 fold enrichment (6-mer frequency, TF over GST control)
